Measurements published in ChEMBL document CHEMBL3988442, “University of Dundee, Small-Polar-MMV Screening Library” (2021).
Among all 48,000 compounds or so, about 13,000 (27%) showed an effect of 50% or more. The list shows a part of the results.

Each compound was assayed on Wolbachia pipientis (assay: Anti-Wolbachia Cell-Based Screen). Settings: 5 µM.
Type: functional
Parameters: scale not given: in the data most compounds retested in dose-response had high values

Row | SMILES | Percent Effect [%]
1 | CC(C)NC(=O)C1CCN(c2nc3nc[nH]c(=O)c3s2)CC1 | 92.05
2 | CN(C)S(=O)(=O)c1ccc(F)c(NC(=O)COCC2CC2)c1 | -1.216
3 | CC(=O)c1cc(CN2CCCC2c2nc3ccc(C)cc3[nH]2)cs1 (stereo not given) | -31.75
4 | c1ccc(CCn2cc(-c3nc(CN4CCOCC4)no3)nn2)cc1 | 7.795
5 | O[C@@H]1C[C@@H](c2nc(-c3ccccc3)no2)N(CC2CCCCC2)C1 | -2.196
6 | CCN(C)Cc1nc(-c2ccccc2NS(C)(=O)=O)oc1C | 17.24
7 | CC(C)n1ccnc1C1CCN(C(=O)c2ccc(SCCO)cc2)CC1 | -4.655
8 | CN(C)CCN1C(=O)CCC12CCN(C(=O)CC1CC1)CC2 | 92.35
9 | Cc1nn(CCC#N)c(C)c1CCC(=O)N(C)Cc1ccc(F)cc1F | 10.09
10 | CC1CCCN1C1CCN(C(=O)c2cccc(-c3ccoc3)c2)CC1 (stereo not given) | 2.618
11 | CC(C)CN1CCCC1c1ccc(C(=O)Nc2ccc3[nH]nnc3c2)s1 (stereo not given) | 0.6901
12 | N#CCCN(C(=O)CN1CCCC1c1ccccc1Cl)c1ccccc1 (stereo not given) | -18.96
13 | CC(C)(C(=O)NCCC(=O)O)c1cccc(Br)c1 | -20.92
14 | NC1CCCCN(Cc2cc(C3CCCCC3)no2)C1 (stereo not given) | 4.436
15 | Cn1cnnc1C1CCN(c2nc3ccccc3o2)CC1 | -4.492
16 | CN(C)C(=O)COCc1cncc2c1CCN(C1CCOCC1)C2.O=C(O)C(F)(F)F.O=C(O)C(F)(F)F | 119.4
17 | CN(Cc1cncnc1)[C@@H]1CN(C(=O)c2ccco2)[C@@H]2CCCO[C@H]12.O=C(O)C(F)(F)F | 99.89
18 | CN(Cc1nc2ccccc2n1C)CC1CCCN1c1cccnn1 (stereo not given) | -5.038
19 | Cc1cc(C)n(CC2CCCCN2C(=O)c2ccc3c(c2)OCO3)n1 (stereo not given) | -4.429
20 | Cn1cc(CN2CCCCC2c2ccc(-c3cccc(Cl)c3)nc2)cn1 (stereo not given) | 64.04
21 | CSCC(CCO)NC(=O)Nc1cccc(Br)c1 (stereo not given) | -3.109
22 | Cc1ccccc1N1CCN(C(=O)c2cnc(N(C)C)nc2C)C(C)C1 (stereo not given) | 26.11
23 | CCOc1ccc(NC(=O)Cc2cc(C)[nH]n2)cc1CO | -2.214
24 | CCCN(C)c1ccc(C(=O)NCc2ccnc(C)n2)cc1 | 14.15
25 | CN1CCN2CCN(C(=O)c3cnn4cc(CCO)cnc34)CC2C1 (stereo not given) | -3.17
26 | CCOC(=O)c1ccc(CNC(=O)c2ccc(Cl)cn2)o1 | -5.208
27 | CNC(=O)[C@@H]1C[C@@H](N)CN1C(=O)CCSCc1ccccc1 | -2.753

Row | SMILES | Percent Effect [%]
28 | Cc1nc(C)n(CC2CN(Cc3cccs3)Cc3nccn3C2)n1.O=C(O)C(F)(F)F (stereo not given) | 12.7
29 | CC(=O)N1CCC2(CC1)CN(C(C)C)c1ccc(F)cc12 | 93.83
30 | CC(NCCCc1cnn(C)c1)c1ccc(Cl)s1 (stereo not given) | 3.726
31 | FC(F)(F)C1CN(Cc2cccc(OCc3ccccn3)c2)CCO1 (stereo not given) | 94.94
32 | CCN1CCN(C)C(=O)C12CCN(Cc1ccsc1)CC2.O=C(O)C(F)(F)F | -27.74
33 | Cc1cccc(CN2C(=O)CO[C@@H]3CN(C4CCOCC4)C[C@H]32)c1.O=C(O)C(F)(F)F | 109.7
34 | Cc1ccsc1C(=O)N1CCC2(CC(N(C)c3ccncn3)C2)C1 (stereo not given) | 125
35 | Cc1ccsc1C(Cn1ccnc1-c1ccccc1C(=O)O)N(C)C (stereo not given) | -13.02
36 | CN(Cc1cccc2ncccc12)C(=O)CCn1ccc(=O)[nH]c1=O | 10.3
37 | COCCN(C)CC1CCCN1S(=O)(=O)Cc1ccccc1F (stereo not given) | 4.481
38 | CN1C(=O)CCc2cc(NC(=O)C3CCCC3)ccc21 | -13.79
39 | CNC(=O)c1csc(-c2cccnc2)n1 | 130
40 | CCCOCC(=O)N1CCCC(c2nnc(CN3CCCCC3)n2C)C1 (stereo not given) | -4.962
41 | CCOC(=O)CSc1nnc(C(N)CC(C)C)o1.Cl (stereo not given) | 98.1
42 | O=S(=O)(Cc1ccccc1F)NC(CO)c1ccco1 (stereo not given) | 6.014
43 | CN1CC(=O)N(c2cccc(F)c2)CC12CCN(Cc1cncn1C)C2.O=C(O)C(F)(F)F.O=C(O)C(F)(F)F (stereo not given) | -8.718
44 | COc1cccc(COC(C)C(=O)NC2CCN(CC(N)=O)CC2)c1 (stereo not given) | -5.378
45 | Cn1cnc(-c2nc(C(=O)NCCN3CCOCC3)c3ccccn23)c1 | -34.35
46 | CN(Cc1noc(C(C)(C)C)n1)C1CCCN(c2cccnn2)C1 (stereo not given) | 102.2
47 | CC(C(=O)Nc1cccc(C(F)(F)F)c1)N(C)CCN1CCOCC1 (stereo not given) | -13.73
48 | CCCc1nc(C)cc(N2CCC3(CCC(=O)N(CC(N)=O)C3)CC2)n1 | 1.453
49 | Cc1ncc(CNC(=O)Cc2cccs2)c(C2CCCN2C)n1 (stereo not given) | 125.2
50 | CCOc1ccc(C(=O)N(CCOC)Cc2c(C)nn(CC)c2C)o1 | -1.11
51 | CCCSCC(=O)Nc1ncn(CC(=O)N2CCCCCC2)n1 | -27.1
52 | CCN1CCCC1CN(Cc1ccoc1)CC1CCN(CCOC)CC1 (stereo not given) | 3.887
53 | O=C1CN(CCCNC(=O)Nc2cccc(Cl)c2F)CCN1 | 1.597
54 | c1csc(CNc2ccccc2Cn2cncn2)c1 | 2.841

Row | SMILES | Percent Effect [%]
55 | Cc1cnn(CCNCc2ccccc2Oc2cccnc2)c1 | 8.919
56 | CCNc1ncc(CN2C[C@@H](C(=O)O)[C@H](C3CC3)C2)cn1 | -13.99
57 | CC(C)n1ccnc1C1CCN(C(=O)c2cc[nH]n2)CC1 | 7.968
58 | NCCN1CCC(c2nnc(Cn3ccnc3)n2C2CC2)CC1 | 3.949
59 | Cc1nc(CCNC(=O)NCC(O)c2cccc(Cl)c2)cs1 (stereo not given) | 5.885
60 | O=C(c1cnc[nH]1)N1CCC(Oc2cccnc2)CC1 | -5.216
61 | CCC(CC)n1ncc(C(=O)NS(=O)(=O)c2ccsc2)c1C | -0.139
62 | COCCN1CCC2(CC1)CC(CC(N)=O)c1ccc(F)cc12 (stereo not given) | 8.076
63 | CCOC(=O)C1(Cc2ccccc2-c2ccccc2OC)CCNCC1.Cl | 172.1
64 | CNC(=O)c1cnc2n1CCN(Cc1cccnc1OC)C2 | -12.45
65 | CCOc1ccccc1CC(=O)N1C[C@@H](C(=O)O)[C@H](C2CC2)C1 | 111.1
66 | CC(C)C(NC(=O)Nc1cnn(CC(N)=O)c1)c1ccc(Cl)cc1 (stereo not given) | 4.509
67 | COc1ccc(N2CCN(Cc3noc(CC(C)C)n3)C(C)C2=O)cc1 (stereo not given) | 87.05
68 | CC(C)C(=O)NS(=O)(=O)c1ccc2c(c1)N(C)CCC2 | -5.146
69 | O=C(CN(Cc1cccs1)c1ccc(F)cc1)NC1CCOCC1 | -0.05044
70 | O=S(=O)(c1c(Cl)nc2sccn12)N1CCCC2(CCNC2)C1 (stereo not given) | -7.424
71 | O=C(c1ccccn1)N1C[C@@H]2OCC(=O)N(CC3CCCCC3)[C@@H]2C1 | 1.178
72 | CCc1nc(C2CCCN(C(=O)c3cccc(C(N)=O)c3)C2)no1 (stereo not given) | 115.3
73 | CC(=O)N1[C@H](Cn2cncn2)C[C@@H]2CN(S(C)(=O)=O)CC[C@@H]21 | -6.775
74 | COc1cccc(CC(=O)N2CCC(c3ccn4nccc4n3)CC2)c1 | 113.7
75 | Cc1noc(C)c1CCC(=O)N1CCCN(Cc2cscn2)CC1 | -9.58
76 | COc1ncc(-c2ccc(O)cc2)c(OC)n1 | 83.6
77 | CN(Cc1ccc(F)cc1)CC1(O)CCCN(CC(C)(C)C)C1=O (stereo not given) | 55.08
78 | CC(C)c1cc(C(=O)N(Cc2ccncc2)CC2CCCO2)no1 (stereo not given) | 4.129
79 | COC(=O)Cc1cccc(NC(=O)Cc2cc(C)[nH]n2)c1 | 1.53
80 | Cc1cccc(CN2C[C@@H]3COC[C@]3(CNC(=O)c3ccsc3)C2)n1.O=C(O)C(F)(F)F.O=C(O)C(F)(F)F | 8.722
81 | O=C(CCc1ccc(Cl)s1)N1CCC(N2CCNC2=O)CC1 | 39.9

Row | SMILES | Percent Effect [%]
82 | COC(=O)CNCC1(O)CCCN(Cc2cccc(F)c2F)C1=O (stereo not given) | 2.816
83 | CCc1ccc(C2CC(=O)Nc3cc(NS(C)(=O)=O)ccc32)o1 (stereo not given) | 85.79
84 | COc1ccc(OC)c2c(C)cc(N(C)CCCO)nc12 | 19.89
85 | Cn1cc(C(=O)N2C[C@H]3C[C@H](Oc4ccccc4)C[C@H]3C2)cn1 | 96.44
86 | COCC(=O)NS(=O)(=O)c1ccc(F)c(F)c1 | -13.69
87 | CS(=O)(=O)c1ccc(CN2CCCCC2c2ccc(F)cc2)cc1 (stereo not given) | 14.88
88 | CN(C)C(C(=O)N1CCCC1)c1ccccc1F (stereo not given) | 1.504
89 | Cc1cn2c(n1)CCC(NS(=O)(=O)c1ccc(C)s1)C2 (stereo not given) | -1.096
90 | Cc1cc(C)n(CC2CCCCN2CCCS(N)(=O)=O)n1 (stereo not given) | 6.399
91 | Cc1ccc(-c2ccnc(N[C@H]3COC[C@@H]3N3CCCCC3)n2)c(C)n1 | 10.8
92 | Cc1cc(C)cc(C(=O)Nc2ccc(CC3CC(=O)NC3=O)cc2)c1 (stereo not given) | -7.063
93 | Cc1ccc(C)c(CS(=O)(=O)Cc2ccn(C)c(=O)c2)c1 | 17.59
94 | O=C(O)c1cc2n(n1)CCCN(C(=O)CCc1c[nH]c3ccccc13)C2 | -8.48
95 | CN1C(=O)CC(N(C)Cc2nc3ccccc3c(=O)[nH]2)C1=O (stereo not given) | -8.963
96 | O=C(CC1CC1)N1Cc2nccn2CC(COc2cccnc2)C1 (stereo not given) | 106
97 | Cc1nncn1CCNC(=O)C(C)(C)c1cccc(F)c1 | -15.91
98 | CC1(C(=O)Nc2ccc(F)c(-n3cccc3)c2)CCOCC1 | -9.431
99 | COc1ccc(F)cc1-c1ccccc1CC1(C(=O)O)CCOCC1 | 118.1
100 | Cc1cccc(NC(=O)N2CCOCC(CN(C)C)C2)c1C (stereo not given) | -12.45
101 | OCc1ccc(OCC(F)(F)F)cc1 | 0.2216
102 | CC1CN(CC(=O)Nc2nncs2)CCN1c1nccs1 (stereo not given) | -0.151
103 | CCc1cc(N2CCC(NCCc3ccc(C)o3)CC2)nc(C)n1 | 97.78
104 | OCCN1CCC(CNCc2ccc(Br)cc2)CC1 | -27.23
105 | Cc1nc(C2CCCN(C(=O)c3cc(C)sc3C)C2)no1 (stereo not given) | -7.599
